Most compounds without a hit are left out; they make up all but 1.9% or so of the library.
PP1 inh – blocks human PP1-alpha phosphatase, a PP5 counter-screen. P62136. purified PP1alpha, OMFP fluorescence. inhibition, % at 6.7 µM. 0.9% of 320,000 active. AID 2235;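 active means inhibition above the mean inhibition of all tested compounds plus 3 SD, computed separately for each screening campaign, cut at about 15% in these data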
PP5 inh – PP5 (human) phosphatase inhibition; purified PP5c, OMFP substrate fluorescence; 0.18% of 320,000 active; P53041; inhibition, % at 6.7 µM;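 active means inhibition above the campaign's mean inhibition across all tested compounds plus 3 SD, cut at about 9.5% in these data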
Target sequence (P53041 whole entry, looked up): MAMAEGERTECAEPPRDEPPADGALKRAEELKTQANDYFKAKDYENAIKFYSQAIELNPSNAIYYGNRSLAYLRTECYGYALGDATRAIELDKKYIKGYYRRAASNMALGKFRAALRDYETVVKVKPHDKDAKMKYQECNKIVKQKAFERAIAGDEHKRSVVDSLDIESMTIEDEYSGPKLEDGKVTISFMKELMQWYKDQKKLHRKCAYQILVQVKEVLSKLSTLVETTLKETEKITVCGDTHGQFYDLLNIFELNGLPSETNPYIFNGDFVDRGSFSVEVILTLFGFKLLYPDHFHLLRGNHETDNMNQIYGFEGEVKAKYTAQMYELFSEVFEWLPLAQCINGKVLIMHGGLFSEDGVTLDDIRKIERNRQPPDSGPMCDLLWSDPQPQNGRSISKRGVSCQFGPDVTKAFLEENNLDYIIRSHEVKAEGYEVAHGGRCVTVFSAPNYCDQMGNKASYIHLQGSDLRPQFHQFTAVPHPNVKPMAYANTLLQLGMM
H9c2 protect – modulators protecting cardiomyocytes from myocardial damage | H9c2 cardiomyocytes, H2O2 injury protection, ATPLite, 2 h | protection from H2O2 cell death, % at 20 µM | 0.63% of 360,000 active | AID 588492;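 active means compounds giving at least 50% protection of heart cells from peroxide-induced death in the single-dose screen, raw or plate-pattern-corrected value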
ATG4B inh – inhibitors of human ATG4B cysteine protease. 0.51% of 340,000 active. inhibition, % at 8.33 µM. ATG4B cleavage of LC3-PLA2, NBD-HPC fluorescence, 1 h. Q9Y4P1. AID 504462; in the data active means inhibition above about 40%
PP1 inh confirm – confirmation of human PP1 phosphatase inhibitors. inhibition, % at 6.7 µM. AID 2358. 52% of 1,900 active. shares compounds with PP1 inh. purified PP1alpha, OMFP substrate fluorescence;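 active means mean PP1 inhibition above a set limit taken from the earlier primary screen, cut at about 15% in these data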
PP5 inh counter – counter-screen for PP1 inhibitors: human PP5 phosphatase inhibition | inhibition, % at 6.7 µM | purified PP5c, OMFP fluorescence | 4% of 1,900 active | shares compounds with PP1 inh | AID 2360;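 active means mean PP5 inhibition over triplicate wells above about 9.5% taken from the earlier PP1 screen, limit read from the data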
Numbers stand for hits.

C#CCOCCOCCOCCNc1nc(N2CCN(C(=O)CCCCCCCCCCNC(=O)Cn3cc(C[C@@H](C)O)nn3)CC2)nc(N2CCN(C(=O)CCCCCCCCCCNC(=O)[C@@H]([C@H](C)CC)n3cc(CCCCCN)nn3)CC2)n1 was read as PP1 inh 55, PP5 inh inactive, H9c2 protect inactive, ATG4B inh inactive, PP1 inh confirm 44 and PP5 inh counter inactive.
For O=C1CC(C(=O)Nc2ccc(Cl)cc2)S/C(=N\N=C\c2ccco2)N1 (centres undefined) the results were PP1 inh inactive, PP5 inh inactive, H9c2 protect inactive and ATG4B inh inactive.
`Clc1ccc(SCc2cc(N3CCOCC3)nc(-c3ccccn3)n2)cc1` gave PP1 inh 23.7, PP5 inh inactive, H9c2 protect inactive, ATG4B inh inactive, PP1 inh confirm 32.3 and PP5 inh counter inactive.
`COc1ccccc1CNC(=O)CN1C(=O)NC(Cc2ccccc2)(c2ccccc2)C1=O` (centres undefined) gave H9c2 protect inactive and ATG4B inh inactive.
Screening NC(=O)CC(NC(=O)Cc1ccc(Br)cc1)c1ccc(N2CCN(c3ccc(F)cc3)CC2)c([N+](=O)[O-])c1 (centres undefined) returned PP1 inh 18.3, PP5 inh inactive, H9c2 protect inactive, ATG4B inh inactive, PP1 inh confirm inactive and PP5 inh counter inactive.
COC(=O)NNC(=O)COc1ccc(Br)c(C)c1 was read as PP1 inh inactive, PP5 inh inactive, H9c2 protect inactive and ATG4B inh inactive.
CCOC(=O)c1ccc(NC(=O)COc2ccc(-n3cnnn3)cc2)cc1 was read as PP1 inh 20.0, PP5 inh inactive, H9c2 protect inactive, ATG4B inh inactive, PP1 inh confirm inactive and PP5 inh counter inactive.
`O=S(=O)(Nc1cccc(-c2ccc(N3CCCCCC3)nn2)c1)c1cccc(F)c1` gave PP1 inh 17.6, PP5 inh inactive, H9c2 protect inactive, ATG4B inh inactive, PP1 inh confirm inactive and PP5 inh counter inactive.
`Cc1ccc2nc(NNC(=O)c3ccc(S(=O)(=O)N4CCc5ccccc5C4)cc3)sc2c1` gave PP1 inh 28.6, PP5 inh inactive, H9c2 protect inactive, ATG4B inh inactive, PP1 inh confirm 25.0 and PP5 inh counter inactive.
`O=C(Nc1ccccc1)Nc1ccc(Cl)nc1Cl` gave PP1 inh inactive, PP5 inh inactive, H9c2 protect inactive and ATG4B inh inactive.
O=C(NCc1cccnc1)Nc1cccc([N+](=O)[O-])c1 was read as PP1 inh inactive, PP5 inh inactive, H9c2 protect inactive and ATG4B inh inactive.
`COc1ccc(C(=O)NC(=O)CSc2nc3nc(C)cc(C)n3n2)cc1` gave H9c2 protect inactive and ATG4B inh inactive.
For CC(C)c1ccccc1NS(=O)(=O)c1cccs1 the results were PP1 inh inactive, PP5 inh inactive, H9c2 protect inactive and ATG4B inh inactive.
`COc1cc(NC(=O)C2CC(c3ccccc3Cl)=NO2)cc(OC)c1OC` (centres undefined) gave PP1 inh inactive, PP5 inh inactive, H9c2 protect inactive and ATG4B inh inactive.
Cc1sc(NC(=O)Cn2[nH]c(=O)c3ccccc3c2=O)nc1-c1ccccc1 was read as PP1 inh 28.6, PP5 inh inactive, H9c2 protect inactive, ATG4B inh inactive, PP1 inh confirm 27.4 and PP5 inh counter inactive.
`COc1ccc(CN2CCNC(=O)C2CC(=O)NC2CCCC2)c(C)c1C` (centres undefined) gave PP1 inh inactive, PP5 inh inactive, H9c2 protect inactive and ATG4B inh inactive.
Screening Cc1cc(OCC(=O)Nc2ccc(N3CCCC3)cc2)cc(C)c1Cl returned PP1 inh 17.7, PP5 inh inactive, H9c2 protect inactive, ATG4B inh inactive, PP1 inh confirm inactive and PP5 inh counter inactive.
Screening O=C(O)[C@@H](c1ccccc1)N1Cc2ccccc2C1=O returned PP1 inh 24.1, PP5 inh inactive, H9c2 protect inactive, ATG4B inh inactive, PP1 inh confirm 35.2 and PP5 inh counter inactive.
`Cc1ccc(Nc2nc(NCc3ccco3)c3ccccc3n2)cc1` gave PP1 inh 19.9, PP5 inh inactive, H9c2 protect inactive, ATG4B inh inactive, PP1 inh confirm inactive and PP5 inh counter inactive.
`Cn1c(=O)c(C(=O)CN2CCc3ccccc32)c(N)n(Cc2ccccc2)c1=O` gave PP1 inh 21.6, PP5 inh inactive, H9c2 protect inactive, ATG4B inh inactive, PP1 inh confirm inactive and PP5 inh counter inactive.
Screening CCc1nnc(NS(=O)(=O)c2ccc(NC(=S)NC(=O)/C=C/c3ccc([N+](=O)[O-])cc3)cc2)s1 returned PP1 inh inactive, PP5 inh inactive, H9c2 protect inactive and ATG4B inh inactive.
For Cc1cc(C(F)(F)F)nn1CC(=O)NCc1ccco1 the results were PP1 inh 17.9, PP5 inh inactive, H9c2 protect inactive, ATG4B inh inactive, PP1 inh confirm inactive and PP5 inh counter inactive.
`COc1cccc(NC(=O)CCCCCn2nnc3ccccc3c2=O)c1` gave PP1 inh inactive, PP5 inh inactive, H9c2 protect inactive and ATG4B inh inactive.
For CC1CCN(C(=O)Cn2nc(C(F)(F)F)c3c2CCCC3)CC1 the results were PP1 inh 34, PP5 inh inactive, H9c2 protect inactive, ATG4B inh inactive, PP1 inh confirm inactive and PP5 inh counter inactive.
O=C(N/N=C/c1ccc(Cl)cc1Cl)c1ccc2nc[nH]c2c1 was read as PP1 inh inactive, PP5 inh inactive, H9c2 protect inactive and ATG4B inh inactive.
`COc1cc(C2c3c(c(C)c(C)oc3=O)Oc3c(C)c(C)oc(=O)c32)ccc1OS(=O)(=O)c1ccc(C)cc1` gave PP1 inh 21.3, PP5 inh inactive, H9c2 protect inactive, ATG4B inh inactive, PP1 inh confirm 26.0 and PP5 inh counter inactive.
Screening COc1cccc(NC(=O)Nc2nnc(Cc3ccc(F)cc3)s2)c1 returned PP1 inh inactive, PP5 inh inactive, H9c2 protect inactive and ATG4B inh inactive.
Screening COc1ccc(-c2ccnc3nc(-n4cccc4)nn23)cc1 returned PP1 inh 19, PP5 inh inactive, H9c2 protect inactive, ATG4B inh inactive, PP1 inh confirm 19 and PP5 inh counter inactive.
`Cc1cccc(C)c1OCC(=O)N=Nc1c(O)[nH]c2ccc(Br)cc12` gave PP1 inh inactive, PP5 inh inactive, H9c2 protect inactive and ATG4B inh inactive.
`Cc1cc(C)c(S(N)(=O)=O)c(C)c1N(C)S(=O)(=O)c1ccc(Cl)cc1` gave PP1 inh inactive, PP5 inh inactive, H9c2 protect inactive and ATG4B inh inactive.
O=C(/C=C/c1cccs1)NC(=S)NNC(=O)Cc1cccs1 was read as PP1 inh 24.6, PP5 inh inactive, H9c2 protect inactive, ATG4B inh inactive, PP1 inh confirm 23.9 and PP5 inh counter inactive.

Compound activity from PubChem.
